In PubChem BioAssay (NCATS):
Inconclusive results are not listed. Unmarked numbers belong to inactive results. Calls of active or inactive are those of the source. The call rests on the fitted dose curve; in most records, active means well fitted inhibition curve with a large enough effect; inconclusive means small, poorly fitted or top-dose-only effect; inactive means flat fitted curve, though single readings scatter. Non-standard residues stand in square brackets, D forms with d. Residues, ends and D or L forms follow the SMILES beside them. Orn = NCCC[C@H](N)C(=O)O

What follows are compounds tested on astro (assay: Drug repurposing screens with cells derived from glioblastoma tumor samples (AID 1345199; further: nearly all actives have a fitted effect of over 40% in size)). Conditions: viability, ATP luminescence, 48 h; series mostly up to 45.9 µM; activity, negative = cell killing: at the top concentration.
Description: CD133+ cells were isolated from GBM patient biopsies and cultured as neurospheres. Neurospheres from four patients were used to screen the NCATS pharmaceutical collection (NPC) library of approved drugs and bioactive compounds. […] The neurospheres were incubated with drugs for 48 hours in 1536-well format, then assayed with an ATP content cell viability assay. […] These hits were cherry picked to confirm activity in the four original GBM lines screened plus three other slower growing GMB lines (unable to yield enough cells for a full primary screen). Variable activities of the confirmed primary hits in the different GBM patient lines were observed. The patient line 206 responded to the greatest number of compounds and line 923 responded to the least amount of active compounds.
On the % scale 0 is the no-effect control and ±100 the full control effect; potency means the concentration at half of the fitted maximal effect.

Structure (SMILES) | activity, negative = cell killing | Potency
Cc1ccccc1 | -15.4% | –
CC(=O)O[C@]1(C(C)=O)CC[C@H]2[C@@H]3CCC4=CC(=O)CC[C@]4(C)[C@@]3(F)[C@@H](O)C[C@@]21C | -21.2% | –
CC(=O)N[C@@H](CC(=O)N[C@@H](CCC(=O)O)C(=O)O)C(=O)O | 5.93% | –
O=C(O)c1cc(=O)c2c3nc4ccccc4oc-3cc(=O)c2[nH]1 | -16.4% | –
CCOC(=O)O[C@]1(C(=O)COC(=O)CC)CC[C@H]2[C@@H]3CCC4=CC(=O)C=C[C@]4(C)[C@H]3[C@@H](O)C[C@@]21C | -7.16% [at 21.2 µM] | –
COc1ccc(C[C@@H](C)NC[C@H](O)c2ccc(O)c(NC=O)c2)cc1 | -21.8% | –
COc1cc(-c2ccc(-[n+]3nc(-c4ccccc4)nn3-c3ccc([N+](=O)[O-])cc3)c(OC)c2)ccc1-[n+]1nc(-c2ccccc2)nn1-c1ccc([N+](=O)[O-])cc1 | – | 3.55 µM (active)
CCCCCCCCCCCCCCCC(=O)OCC(COC(=O)CCCCCCCCCCCCCCC)OC(=O)CCCCCCCCCCCCCCC | -9.96% | –
Cc1cc(CC(C)CC(C)(C)C)n(O)c(=O)c1 (stereo not given) (tested in a mixture with another compound) | – | 20 µM (active)
CCCCC(=O)OCC(=O)[C@]1(O)Cc2c(O)c3c(c(O)c2[C@@H](O[C@H]2C[C@H](NC(=O)C(F)(F)F)[C@H](O)[C@H](C)O2)C1)C(=O)c1c(OC)cccc1C3=O | – | 2.24 µM (active)
O=C(O)CN(CCN(CC(=O)O)CC(=O)O)CC(=O)O | -5.83% | –
CC(C)C[C@@H]1NC(=O)[C@H](CCCN)NC(=O)[C@H](C(C)C)NC(=O)[C@@H]2CCCN2C(=O)[C@@H](Cc2ccccc2)NC(=O)[C@H](CC(C)C)NC(=O)[C@H](CCCN)NC(=O)[C@H](C(C)C)NC(=O)[C@@H]2CCCN2C(=O)[C@@H](Cc2ccccc2)NC1=O (cyclo(V[Orn]L[dF]PV[Orn]L[dF]P)) | – | 3.98 µM (active)
CCOC(=O)C1=C(C)NC(C)=C(C(=O)OCC)C1c1ccccc1C=CC(=O)OC(C)(C)C | – | 20 µM (active)
CC(=O)OCC(=O)[C@@]12OC3(CCCC3)O[C@@H]1C[C@H]1[C@@H]3CCC4=CC(=O)C=C[C@]4(C)[C@@]3(F)[C@@H](O)C[C@@]12C | -9.4% | –
Cc1cc(C(=O)NNCc2ccccc2)no1 | -7.86% [at 21.2 µM] | –
CCN(CC)CCOc1ccc(-c2nc3cc(Cl)ccc3s2)cc1 | – | 20 µM (active)
COc1cc([C@@H]2c3cc4c(cc3[C@@H](O[C@@H]3O[C@@H]5CO[C@@H](C)O[C@H]5[C@H](O)[C@H]3O)[C@H]3COC(=O)[C@H]23)OCO4)cc(OC)c1O | -27.5% | –
CC(C(=O)O)c1ccc(N2Cc3ccccc3C2=O)cc1 (stereo not given) | – | 10 µM (active)
COC(=O)[C@H]1[C@H]2C[C@@H]3c4[nH]c5ccccc5c4CCN3C[C@H]2C[C@@H](OC(=O)c2cc(OC)c(OC)c(OC)c2)[C@@H]1OC | -27.9% | –
CCCC(=O)O[C@]1(C(=O)COC(C)=O)CC[C@H]2[C@@H]3C[C@H](F)C4=CC(=O)C=C[C@]4(C)[C@@]3(F)[C@@H](O)C[C@@]21C | -17.1% | –

Structure (SMILES) | activity, negative = cell killing | Potency
COC(=O)CCC(=O)CN | -13.5% | –
CCCCC(C)(O)C/C=C/[C@H]1[C@H](O)CC(=O)[C@@H]1CCCCCCC(=O)OC (stereo not given in full) | -4.24% | –
CCC(=O)O[C@@H]1CC(=O)O[C@H](C)C/C=C/C=C/[C@H](O)[C@H](C)C[C@H](CC=O)[C@H](O[C@@H]2O[C@H](C)[C@@H](O[C@H]3C[C@@](C)(O)[C@@H](OC(=O)CC)[C@H](C)O3)[C@H](N(C)C)[C@H]2O)[C@H]1OC | 20% [at 21.2 µM] | –
C=CCSSSCC=C | -22.8% | –
CC[C@H]1OC(=O)C[C@@H](O)[C@H](C)[C@@H](O[C@@H]2O[C@H](C)[C@@H](O)[C@H](N(C)C)[C@H]2O)[C@@H](CCN2C[C@H](C)C[C@H](C)C2)C[C@@H](C)C(=O)/C=C/C(C)=C/[C@@H]1CO[C@@H]1O[C@H](C)[C@@H](O)[C@@H](OC)[C@H]1OC | -12.8% | –
CC[N+](C)(C)Cc1ccccc1Br | -0.287% [at 21.2 µM] | –
C=C1CC[C@@H]2[C@](C)(CO)[C@H](O)CC[C@@]2(C)[C@@H]1C/C=C1/C(=O)OC[C@H]1O | – | 25.1 µM (active)
O=C(Nc1cccc(C(F)(F)F)c1)c1cc(Br)cc(Br)c1O | – | 2.51 µM (active)
CC(=O)OCC(=O)[C@@]1(O)CC[C@H]2[C@@H]3C[C@H](C)C4=CC(=O)C=C[C@]4(C)[C@H]3[C@@H](O)C[C@@]21C | -9.25% | –
C#C[C@]1(O)CC[C@H]2[C@@H]3CCC4=CCCC[C@@H]4[C@H]3C(=C)C[C@@]21CC | – | 35.5 µM (active)
C[C@@H]1C[C@H]2[C@@H]3CCC4=CC(=O)C=C[C@]4(C)[C@@]3(F)[C@@H](O)C[C@]2(C)[C@@]1(O)C(=O)COP(=O)(O)O | 1.43% | –
CCC[C@@H]1C[C@@H](C(=O)N[C@@H]([C@H]2O[C@H](SC)[C@H](OP(=O)(O)O)[C@@H](O)[C@H]2O)[C@H](C)Cl)N(C)C1 | – | inactive
OCCO[C@@H]1[C@@H](O)[C@H](O)[C@@H](CO)O[C@@H]1O | -3.4% | –
CN(C)CC/C=C1/c2ccccc2CSc2ccccc21 | -31.5% [at 21.2 µM] | –
O=CCCCC=O | -22.9% | –
C[C@]12O[C@H](C[C@]1(O)CO)n1c3ccccc3c3c4c(c5c6ccccc6n2c5c31)CNC4=O | – | 0.447 µM (active)
CCOc1ccc2c(c1)C(C)=CC(C)(C)N2 | -12.6% | –
CC1(C)S[C@@H]2[C@H](NC(=O)C(N)c3ccccc3)C(=O)N2[C@H]1C(=O)OC1OC(=O)c2ccccc21 (stereo not given in full) | -8.29% [at 21.2 µM] | –
CC(=O)N(CC(C)C(=O)O)c1c(I)cc(I)c(N)c1I (stereo not given) | -18.6% [at 21.2 µM] | –
C/C1=C2N=C(/C=C3N=C(/C(C)=C4\[N-][C@@](C)([C@@H]5N=C1[C@](C)(CCC(=O)NCC(C)OP(=O)(O)O[C@H]1[C@@H](O)[C@@H](n6cnc7cc(C)c(C)cc76)O[C@@H]1CO)[C@H]5CC(N)=O)[C@@](C)(CC(N)=O)[C@@H]4CCC(N)=O)[C@@](C)(CC(N)=O)[C@@H]\3CCC(N)=O)C(C)(C)[C@@H]/2CCC(N)=O.CC(=O)O.[Co] (stereo not given in full) | -25.4% | –
